# Source: PMC11062922 (Nature Chemical Biology, 2023)
# Where two headings read alike, the source gives them in different places.
# Legend:
# Design in all cases: species or system human, MV4-11 + K-562 + COLO205 + SK-N-BE2 + OVCAR-8
# [1] = test system: CDC7; settings: read-out: apparent Kd, n = 1
# [2] = test system: CDK5; settings: read-out: apparent Kd, n = 1
# [3] = test system: CDK6; settings: read-out: apparent Kd, n = 1
# [4] = test system: ICK; settings: read-out: apparent Kd, n = 1
# [5] = test system: MAP4K1; settings: read-out: apparent Kd, n = 1
# [6] = test system: STK26; settings: read-out: apparent Kd, compound concentrations: 100 nM and 1000 nM (sheet 'Samples'), n = 1
# [7] = test system: PRKCB; settings: read-out: apparent Kd, n = 1
# [8] = test system: NQO2; settings: read-out: apparent Kd, compound concentrations: 100 nM and 1000 nM (sheet 'Samples'), n = 1
# [9] = test system: T1, DJA1; settings: read-out: apparent Kd, compound concentrations: 100 nM and 1000 nM (sheet 'Samples'), n = 1
# T1 construct: gene DNAJA1
# [10] = test system: NLK; settings: read-out: apparent Kd, compound concentrations: 100 nM and 1000 nM (sheet 'Samples'), n = 1
# [11] = test system: PIK3CA; settings: read-out: apparent Kd, compound concentrations: 100 nM and 1000 nM (sheet 'Samples'), n = 1
# [12] = test system: JAK1; settings: read-out: apparent Kd, n = 1
# [13] = test system: IRAK4; settings: read-out: apparent Kd; compound concentrations:100 nM and 1000 nM (sheet 'Samples'); n = 1
# [14] = test system: ATR; settings: read-out: apparent Kd; compound concentrations: 100 nM and 1000 nM (sheet 'Samples'), CATDS: 4.3166992032332097E-2; n = 1
# [15] = test system: JAK2; settings: read-out: apparent Kd; compound concentrations: 100 nM and 1000 nM (sheet 'Samples'), CATDS: 1.8350594186084E-2; n = 1
# [16] = test system: ACVR1; settings: read-out: apparent Kd; compound concentrations: 100 nM and 1000 nM (sheet 'Samples'), CATDS: 4.3782572898148998E-2; n = 1
# [17] = compound concentrations:100 nM and 1000 nM (sheet 'Samples')
structure (smiles),measurement,setting,value
NS(=O)(=O)c1ccc(NC=C2C(=O)Nc3ccc4ncsc4c32)cc1 [GW589933X],potency estimated from few doses,"[1]; compound concentrations: 100 nM and 1000 nM (sheet 'Samples'), CATDS: 1.6133442669584601E-2",2200 nM
same,potency estimated from few doses,"[2]; compound concentrations: 100 nM and 1000 nM (sheet 'Samples'), CATDS: 3.21718775388454E-2",288 nM
same,potency estimated from few doses,"[3]; compound concentrations: 100 nM and 1000 nM (sheet 'Samples'), CATDS: 2.1682770776227499E-2",765 nM
same,potency estimated from few doses,"[4]; compound concentrations: 100 nM and 1000 nM (sheet 'Samples'), CATDS: 1.95269690039667E-2",1050 nM
same,potency estimated from few doses,"[5]; compound concentrations: 100 nM and 1000 nM (sheet 'Samples'), CATDS: 1.8829734427402701E-2",1190 nM
same,potency estimated from few doses,[6]; CATDS: 5.6823828903644298E-2,94.3 nM
Cc1occc1-c1nc(N)c(OC[C@@H](N)Cc2c[nH]c3ccccc23)cc1-c1cc2c(C)n[nH]c2cn1 [GSK1660450B],potency estimated from few doses,[7]; [17],126 nM
COc1cc[nH]c1/C=C1\C(=O)Nc2ccc(F)c(I)c21 [RO0281567-000],potency estimated from few doses,[8]; CATDS: 0.103820399985183,1830 nM
Cn1cc(C2=C(c3c(S(C)=O)n(C)c4ccccc34)C(=O)NC2=O)c2ccccc21 (stereo not drawn) [RO0317379-000],potency estimated from few doses,[8]; CATDS: 0.10247036288978301,1820 nM
Nc1nc(-c2ccc3c(N)n[nH]c3c2)cc(N2CCCC(NC(=O)c3ccccc3)C2)n1 (stereo not drawn) [GSK2286775B],potency estimated from few doses,[3]; [17],1510 nM
NS(=O)(=O)c1cccc(-c2ccc3c(NC(=O)C4CC4)n[nH]c3c2)c1 [SB-741905],potency estimated from few doses,[9]; CATDS: 0.110749292558391,1780 nM
same,potency estimated from few doses,[10]; CATDS: 0.11088369265314001,1780 nM
same,potency estimated from few doses,[11]; CATDS: 0.24789463028651901,301 nM
CCn1c(-c2nonc2N)nc2cncc(Br)c21 [SB-738004],potency estimated from few doses,[1]; [17],655 nM
same,potency estimated from few doses,[7]; [17],1350 nM
Cn1cc(C=C2C(=O)Nc3cccnc32)c2ccccc21 [GW441756X],potency estimated from few doses,"[12]; compound concentrations: 100 nM and 1000 nM (sheet 'Samples'), CATDS: 0.22655128290916701",1250 nM
Cc1cc(NC(=O)c2cccc(NC(=O)/C=C/CN(C)C)c2)ccc1Nc1nccc(-c2cccnc2)n1 [JNK-IN-7],potency estimated from few doses,[4]; [17],1290 nM
O=C1N=C(NCc2ccccc2Br)S/C1=C\c1ccc2ncccc2c1 [RO4506918-000],potency estimated from few doses,[8]; CATDS: 7.7702899171443504E-2,1480 nM
NS(=O)(=O)c1ccc(N/N=C2\C(=O)Nc3ccc4ncccc4c32)cc1 [GW305178X],potency estimated from few doses,"[2]; compound concentrations: 100 nM and 1000 nM (sheet 'Samples'), CATDS: 5.4245718700327898E-2",776 nM
same,potency estimated from few doses,[6]; CATDS: 3.9228488204277198E-2,2190 nM
COc1cc[nH]c1/C=C1\C(=O)Nc2ccc(F)c(C#C[C@@H](O)[C@@H](N)[C@@H](C)O)c21 [RO0283120-000],potency estimated from few doses,[2]; [17],1070 nM
same,potency estimated from few doses,[3]; [17],1140 nM
same,potency estimated from few doses,[12]; [17],468 nM
same,potency estimated from few doses,[5]; [17],1060 nM
CNCC1CCn2c(c(C3=C(c4cn(C)c5ccccc45)C(=O)NC3=O)c3ccccc32)C1 (stereo not drawn) [RO0318676-000],potency estimated from few doses,"[7]; compound concentrations: 100 nM and 1000 nM (sheet 'Samples'), CATDS: 0.17130797334845299",28.9 nM
NS(=O)(=O)c1ccc(N/N=C2\C(=O)Nc3ccc(-c4cnco4)cc32)cc1 [GW276655_KCGS],potency estimated from few doses,[4]; [17],1770 nM
CCn1c(-c2nonc2N)nc2cncc(C(=O)N3CC[C@H](N)C3)c21.Cl [SB-772077-B],potency estimated from few doses,[7]; [17],752 nM
CN(C)c1ccc2c(c1)/C(=C/Nc1ccc(S(N)(=O)=O)cc1)C(=O)N2 [GW416469X],potency estimated from few doses,[9]; CATDS: 7.6568205350202298E-2,1420 nM
same,potency estimated from few doses,[11]; CATDS: 0.16808925824439999,245 nM
same,potency estimated from few doses,[6]; CATDS: 7.4408225949633894E-2,1550 nM
O=C(Nc1n[nH]c2nc(-c3ccccc3O)ccc12)C1CC1 [SB-711880],potency estimated from few doses,[13],958 nM
Nc1nccc(-c2ccc3c(N)n[nH]c3c2)n1 [GSK1034945A],potency estimated from few doses,[1]; [17],1420 nM
same,potency estimated from few doses,[3]; [17],2150 nM
NS(=O)(=O)c1ccc(N/C=C2\C(=O)Nc3ccc4ncsc4c32)cc1 [GW297361X],potency estimated from few doses,"[1]; compound concentrations: 100 nM and 1000 nM (sheet 'Samples'), CATDS: 3.3579769325783403E-2",1330 nM
same,potency estimated from few doses,"[2]; compound concentrations: 100 nM and 1000 nM (sheet 'Samples'), CATDS: 4.1634678032953398E-2",772 nM
same,potency estimated from few doses,"[3]; compound concentrations: 100 nM and 1000 nM (sheet 'Samples'), CATDS: 3.48419374837717E-2",1200 nM
same,potency estimated from few doses,[6]; CATDS: 3.6702057868443203E-2,1050 nM
CCC(CC)(CC)n1cnc2c(N)ncnc21 [SKF-97620],potency estimated from few doses,[14],432 nM
same,potency estimated from few doses,[11]; CATDS: 0.13947400940733601,53.9 nM
COc1ccc(Nc2nccc(NCCNC(=O)Nc3cc(C)ccc3C)n2)cc1 [GSK1379899A],potency estimated from few doses,[9]; CATDS: 4.7532524958751397E-2,1320 nM
same,potency estimated from few doses,[11]; CATDS: 0.114925337657843,250 nM
CN[C@H](C#Cc1c(F)ccc2c1/C(=C/c1[nH]ccc1OC)C(=O)N2)CO.Cl [RO0283049-001],potency estimated from few doses,"[3]; compound concentrations: 100 nM and 1000 nM (sheet 'Samples'), CATDS: 1.9484263699736298E-2",2150 nM
same,potency estimated from few doses,"[12]; compound concentrations: 100 nM and 1000 nM (sheet 'Samples'), CATDS: 9.7447783313560105E-2",49.7 nM
same,potency estimated from few doses,"[5]; compound concentrations: 100 nM and 1000 nM (sheet 'Samples'), CATDS: 2.1208459408743999E-2",1460 nM
COc1cc[nH]c1/C=C1\C(=O)Nc2ccc([N+](=O)[O-])c(N3CC[C@@H](O)C3)c21 [RO0504985-000],potency estimated from few doses,"[2]; compound concentrations: 100 nM and 1000 nM (sheet 'Samples'), CATDS: 3.2036617578660199E-2",1470 nM
same,potency estimated from few doses,"[4]; compound concentrations: 100 nM and 1000 nM (sheet 'Samples'), CATDS: 0.118189348894571",47 nM
same,potency estimated from few doses,"[12]; compound concentrations: 100 nM and 1000 nM (sheet 'Samples'), CATDS: 3.4351644402230902E-2",1130 nM
Cl.Cl.NCC(NC(=O)c1cc(-c2ccnc3[nH]ccc23)cs1)c1ccccc1.NCC(NC(=O)c1cc(-c2ccnc3[nH]ccc23)cs1)c1ccccc1 (stereo not drawn) [GSK1229959A],potency estimated from few doses,[15],1230 nM
CC(C)(CO)CNC(=O)c1ccc2c(c1)/C(=N/Nc1ccc(S(N)(=O)=O)cc1)C(=O)N2 [GW301784X],potency estimated from few doses,[4]; [17],1680 nM
Cl.Nc1nc(-c2ccc3c(c2)C(=Cc2cc(Br)c(O)c(Br)c2)C(=O)N3)cs1 [GW407323A],potency estimated from few doses,"[1]; compound concentrations: 100 nM and 1000 nM (sheet 'Samples'), CATDS: 3.34335879912959E-2",903 nM
same,potency estimated from few doses,"[2]; compound concentrations: 100 nM and 1000 nM (sheet 'Samples'), CATDS: 3.2075067944878903E-2",1060 nM
same,potency estimated from few doses,[8]; CATDS: 3.5438928095243502E-2,734 nM
Cl.Oc1cccc(Nc2ccnc3cc(-c4ccncc4)ccc23)c1 [GW494601A],potency estimated from few doses,[16],69 nM
same,potency estimated from few doses,[10]; CATDS: 1.9274779311166401E-2,1830 nM
